Structures are written as SMILES. Active and inactive are the calls of the source.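 The calls were made as follows, unless noted: active = inhibition at or above 50% at 10 µM; inactive = inhibition below 50%.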

The nature of test [1]: inhibitors of TNFa-induced NFkB p65 translocation, primary screen, imaging, HUVEC, MLSMR starter and 10KST1 sets (AID 438;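 active = inhibition above 20% together with a positive visual image hit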;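 also: compound added about 3h40 before a 20 min TNFalpha stimulation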;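 as to inhibition: signal is the nuclear over cytoplasmic p65 intensity ratio per well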). The note with it: HUVEC TNFa-induced p65 nuclear translocation; cell count: measured here: nuclei count (cytotoxicity indicator), at 2.08 µM; inhibition: at 2 µM, stronger effect = higher value, 0% TNFa-plus-vehicle, 100% no-TNFa wells.
A short description of test [2]: inhibitors of mutant huntingtin aggregation, primary screen, imaging, exon1htt(103Q)mCFP cells, high-content imaging (AID 483;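 active = visual image review flags a hit and inhibition of aggregation exceeds 20%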;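 also: compound exposure lasted 3 days before fixation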;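 as to nuclei count: percent of the per-plate median nuclei count of sample wells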). The note with it: exon1htt(103Q)mCFP cell line, aggregate imaging, at 2 µM; inhibition of aggregation: stronger effect = higher value; nuclei count: measured here: cell count, toxicity.
Test [3] can be described thus: inhibitors of E-selectin induction by TNFa, primary screen, imaging, HUVEC, immunofluorescence, MLSMR starter and 10KST1 sets (AID 487;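 active = visually confirmed hit in the image check and inhibition above 20%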;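 as to inhibition: signal is fraction of cell area covered by stained E-selectin grains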;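 as to nuclei count: 100% = median nuclei count of all wells on the same plate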). The note with it: HUVEC TNFalpha-induced E-selectin immunofluorescence imaging, at 2 µM; inhibition: stronger effect = higher value; nuclei count: measured here: cell number, toxicity.
The target in test [4] is Voltage-gated potassium channel subunit beta-2 (Rattus norvegicus) (UniProt P62483). The test is described as follows: KvBeta enzyme negative modulators, primary screen, biochemical, NADPH fluorescence (AID 622;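 active = fluorescence slope higher than the sample average by over 3 SD, cut at about -0.22 in these data, passing the limit was not always enough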;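 also: slope of raw intensity against log time taken from 70 to 1610 s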). The note with it: recombinant KvBeta, 4-cyanobenzaldehyde reduction, at 10 µM, stronger effect = higher value.
Chain of Voltage-gated potassium channel subunit beta-2 (Rattus norvegicus) (P62483 whole entry, looked up): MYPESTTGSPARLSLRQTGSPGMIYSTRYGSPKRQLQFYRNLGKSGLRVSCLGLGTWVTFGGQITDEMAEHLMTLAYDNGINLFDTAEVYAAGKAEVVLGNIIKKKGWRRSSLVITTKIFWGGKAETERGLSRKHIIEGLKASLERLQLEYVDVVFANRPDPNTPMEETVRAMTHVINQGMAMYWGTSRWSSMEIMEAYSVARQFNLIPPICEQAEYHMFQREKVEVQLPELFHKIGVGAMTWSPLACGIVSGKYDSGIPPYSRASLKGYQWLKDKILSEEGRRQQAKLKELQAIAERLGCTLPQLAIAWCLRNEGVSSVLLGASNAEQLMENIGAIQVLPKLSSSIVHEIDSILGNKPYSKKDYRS
Test [5] has the same target. In words: KvBeta positive modulators, primary screen, biochemical, NADPH fluorescence (AID 623;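 active = NADPH fluorescence slope more negative than the mean of all samples by about 3 SD, 99.7% confidence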;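 also: fluorescence intensity change per second fitted from 20 to 320 s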). The note with it: Recombinant KvBeta, NADPH fluorescence decrease slope, 10 min; at 10 µM; stronger effect = lower value.
In test [6] the target is Alpha-2C adrenergic receptor (Homo sapiens) (UniProt P18825). The test is described as follows: modulators of alpha2C/GIRK thallium flux, primary screen, cell-based, HEK293 alpha2C/GIRK1/2 (AID 624;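 active = fluorescence slope after compound addition differing from the mean of all screened samples at 99.7% confidence, in either direction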;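 also: slope of fluorescence ratio to pre-addition baseline per second over 15 to 24 s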). The note with it: thallium flux BTC fluorescence, at 10 µM, actives lie on both sides.
Chain of Alpha-2C adrenergic receptor (Homo sapiens) (P18825 whole entry, looked up): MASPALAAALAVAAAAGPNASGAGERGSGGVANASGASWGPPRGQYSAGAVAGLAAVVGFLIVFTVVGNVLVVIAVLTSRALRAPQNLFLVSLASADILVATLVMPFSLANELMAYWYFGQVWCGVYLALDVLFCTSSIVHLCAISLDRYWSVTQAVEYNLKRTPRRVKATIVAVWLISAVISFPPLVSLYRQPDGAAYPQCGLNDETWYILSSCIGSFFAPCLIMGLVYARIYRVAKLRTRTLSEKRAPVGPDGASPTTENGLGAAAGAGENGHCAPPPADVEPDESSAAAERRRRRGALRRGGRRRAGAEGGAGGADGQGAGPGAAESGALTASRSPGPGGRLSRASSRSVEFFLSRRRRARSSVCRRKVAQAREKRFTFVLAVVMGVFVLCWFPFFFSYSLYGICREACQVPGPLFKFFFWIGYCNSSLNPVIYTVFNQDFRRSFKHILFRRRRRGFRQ
Test [7] can be described thus: inhibitors of Sendai virus-induced IRF3 signaling, primary screen, TLR/RLR signaling modifier project, cell-based, Sendai virus stimulus, luciferase, 10K MLSCN set (AID 602276).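 Also: firefly luciferase from ISG56 promoter only with Renilla not read in this screen; 0% = Sendai virus plus DMSO and 100% = medium plus DMSO without virus.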 Conditions: HEK293 RL24 IRF3 luciferase reporter, at 10 µM, stronger effect = higher value. On the technique in general: Reporter assays use an easily measured gene product as a stand-in for the process of interest.

Test [8] can be described thus: inhibitors of poly I:C-induced TLR3 signaling, primary screen, cell-based, poly I:C stimulus, luciferase, 10K MLSCN set (AID 602277;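 active = inhibition of the reporter signal at or above 50%; inactive = inhibition below 50%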). The note with it: HEK293-TLR3 RL24 IRF3 luciferase reporter, at 10 µM, stronger effect = higher value.

Take `COc1cccc(OCC(=O)Nc2ccccc2C(N)=O)c1`: the cell count in test [1] worked out at 681. In addition, the inhibition (as a rule, the drop in the measured response relative to a control, in per cent) in test [1] was 0.4% (inactive); in test [3], -73.4% (inactive); in test [7], -50.2% (inactive); in test [8], -121% (inactive). Moreover, in test [2], the inhibition of aggregation is 9.9% (inactive). The nuclei count in test [2] is 104%; in test [3] it was 110%. In addition, the fluorescence slope in test [4] was -0.517 (inactive). Moreover, the NADPH fluorescence slope in test [5] is 1.4e-05 (inactive). The slope in test [6] was 0.00589 (inactive).

With `CCn1c(SCc2cccc(C(F)(F)F)c2)nnc1-c1ccco1`, the cell count in test [1] came out at 616. In addition, the inhibition in test [1] is 4.8% (inactive); in test [3], -15.2% (inactive); in test [7], 13.2% (inactive); in test [8] it was 3.48% (inactive). Also, the inhibition of aggregation in test [2] was 4.5% (inactive). For the same compound, the figures for the nuclei count in test [2] and in test [3] were 94.1% and 104%, respectively. For the same compound, the fluorescence slope in test [4] was -0.414 (inactive). The NADPH fluorescence slope in test [5] is -3.6e-05 (inactive). Also, the slope in test [6] is 0.00568 (inactive).

With `CN(C)CCCn1c(N)c(C#N)c2nc(C#N)c(C#N)nc21`, the cell count in test [1] is 735. Also, the inhibition is -14.6% (inactive) in test [1], -55.1% (inactive) in test [3], 48.9% (inactive) in test [7] and 79.3% (active) in test [8]. The inhibition of aggregation in test [2] is 0% (inactive). Also, the nuclei count in test [2] came to 128%; in test [3], 106%. Moreover, in test [4], the fluorescence slope was -0.0856 (active). Besides, the NADPH fluorescence slope in test [5] was -1.8e-05 (inactive). In test [6], the slope was 0.00617 (inactive).

On to `CNC(=O)c1ccsc1NC(=O)c1ccccc1`, for which the cell count in test [1] worked out at 512. In addition, the inhibition in test [1] is 4.7% (inactive); in test [3] it was 7.3% (inactive); in test [7] it was -11.3% (inactive); in test [8] it was -28.3% (inactive). Besides, the inhibition of aggregation in test [2] was 12.3% (inactive). Also, the nuclei count in test [2] came to 91.6%; in test [3], 88.8%. Further, the fluorescence slope in test [4] was -0.413 (inactive). For the same compound, the NADPH fluorescence slope in test [5] was -1.9e-05 (inactive). The slope in test [6] was 0.00587 (inactive).

Turning to `CC(CN(C)Cc1ccccc1)OC(=O)c1ccc2c(c1)OCCO2` (centres undefined), in test [1], the cell count was found to be 596. In addition, the inhibition is 0% (inactive) in test [1], -40.2% (inactive) in test [3], 8.96% (inactive) in test [7] and 8.88% (inactive) in test [8]. Besides, the inhibition of aggregation in test [2] was -0.4% (inactive). Moreover, the nuclei count in test [2] is 126%; in test [3], 109%. For the same compound, the fluorescence slope in test [4] was -0.48 (inactive). Besides, the NADPH fluorescence slope in test [5] was -5.1e-05 (inactive). The slope in test [6] was 0.00539 (inactive).

In the case of `CCN(c1c(C)n(C)n(-c2ccccc2)c1=O)S(C)(=O)=O`, the cell count in test [1] stood at 614. The inhibition in test [1] was 11.6% (inactive); in test [3] it was -98.2% (inactive); in test [7], 23.1% (inactive); in test [8], 24.6% (inactive). In addition, the inhibition of aggregation in test [2] was 3.3% (inactive). For the same compound, the nuclei count came out at 104% in test [2] and 145% in test [3]. Also, the fluorescence slope in test [4] is -0.58 (inactive). Also, the NADPH fluorescence slope in test [5] was -3.6e-05 (inactive). Further, the slope in test [6] is 0.00621 (inactive).

Regarding `COc1ccccc1N1CC(O)=C(c2nc3ccccc3c(=O)[nH]2)C1=N`, the cell count in test [1] is 399. Further, the inhibition was 1.4% (inactive) in test [1], -73.7% (inactive) in test [3], 11.7% (inactive) in test [7] and 28.7% (inactive) in test [8]. Further, the inhibition of aggregation in test [2] is 22.7% (inactive). Also, the nuclei count in test [2] was 62.7%; in test [3], 126%. Further, the fluorescence slope in test [4] was -0.546 (inactive). Besides, the NADPH fluorescence slope in test [5] is -3.6e-05 (inactive). The slope in test [6] was 0.00655 (inactive).

In the case of `Cc1c2cnn(CC(=O)N3CCN(c4ncccn4)CC3)c(=O)c2c(C)n1Cc1ccc(F)cc1`, in test [1], the cell count turned out to be 405. Also, the inhibition in test [1] is -9.2% (inactive); in test [3], -130% (inactive); in test [7], -14.2% (inactive); in test [8] it was -8.56% (inactive). Also, the inhibition of aggregation in test [2] was 4.7% (inactive). Moreover, the nuclei count was determined as 99.5% in test [2] and 118% in test [3]. The fluorescence slope in test [4] is -0.371 (inactive). Further, the NADPH fluorescence slope in test [5] is -3.3e-05 (inactive). Moreover, the slope in test [6] was 0.00444 (inactive).

For the compound `Cc1csc(NC(=O)c2cccs2)n1`, the cell count in test [1] worked out at 464. Moreover, the inhibition in test [1] is 1% (inactive); in test [3], -47.5% (inactive); in test [7] it was -38.4% (inactive); in test [8], -103% (inactive). Further, the inhibition of aggregation in test [2] was 30.4% (inactive). The nuclei count in test [2] is 83.3%; in test [3] it was 99.5%. Further, the fluorescence slope in test [4] was -0.506 (inactive). Further, the NADPH fluorescence slope in test [5] was -4.8e-05 (inactive). Moreover, the slope in test [6] was 0.00677 (inactive).

Regarding `COc1ccc(C(=O)c2ccc(OC)c(N)c2)cc1N`, the cell count in test [1] came to 298. The inhibition was -11.7% (inactive) in test [1], -187% (inactive) in test [3], 35% (inactive) in test [7] and 27.2% (inactive) in test [8]. Besides, in test [2], the inhibition of aggregation was -64.9% (inactive). Besides, the figures for the nuclei count in test [2] and in test [3] were 3.2% and 111%, respectively. Further, the fluorescence slope in test [4] is -0.465 (inactive). Further, the NADPH fluorescence slope in test [5] was -7.4e-05 (inactive). The slope in test [6] is 0.00541 (inactive).

`c1ccc(Nc2ccccc2Nc2ccccn2)nc1`: the cell count in test [1] stood at 306. In addition, the inhibition in test [1] was 4.4% (inactive); in test [3], 8.5% (inactive); in test [7], 13% (inactive); in test [8], 25% (inactive). Also, the inhibition of aggregation in test [2] is 21.6% (inactive). Besides, the values for the nuclei count in test [2] and in test [3] were 88.1% and 90.5%, respectively. The fluorescence slope in test [4] was -0.379 (inactive). For the same compound, the NADPH fluorescence slope in test [5] is -5.3e-06 (inactive). The slope in test [6] was 0.00758 (inactive).

In the case of `O=C(C1CC1)N1CCC(c2nc(-c3ccc(S(=O)(=O)NCC4CCCO4)cc3)no2)CC1` (centres undefined), the cell count in test [1] turned out to be 334. Further, the inhibition is -3% (inactive) in test [1], -43.6% (inactive) in test [3], -27.5% (inactive) in test [7] and -49.4% (inactive) in test [8]. For the same compound, the inhibition of aggregation in test [2] was -20.7% (inactive). Moreover, the nuclei count is 143% in test [2] and 91.9% in test [3]. Moreover, in test [4], the fluorescence slope is -0.491 (inactive). For the same compound, the NADPH fluorescence slope in test [5] is 3.5e-06 (inactive). Also, the slope in test [6] was 0.00666 (inactive).

On to `COCCNC(=O)C(c1cccc(OC)c1)N(Cc1cccs1)C(=O)Cn1nnc2ccccc21` (centres undefined), for which the cell count in test [1] came to 722. The inhibition was -15.1% (inactive) in test [1], -34.3% (inactive) in test [3], 12.4% (inactive) in test [7] and 20.1% (inactive) in test [8]. For the same compound, in test [2], the inhibition of aggregation was 8% (inactive). For the same compound, the nuclei count in test [2] and in test [3] was 109% each time. In test [4], the fluorescence slope is -0.622 (inactive). Moreover, the NADPH fluorescence slope in test [5] is -5.4e-05 (inactive). The slope in test [6] was 0.00445 (inactive).

Turning to `CCC1(c2ccc(F)cc2)NC(=O)N(CC(=O)c2ccc[nH]2)C1=O` (centres undefined), the cell count in test [1] is 556. The inhibition in test [1] was -20.6% (inactive); in test [3], -36.7% (inactive); in test [7], 4.26% (inactive); in test [8], 27% (inactive). Moreover, the inhibition of aggregation in test [2] was 6.8% (inactive). For the same compound, the values for the nuclei count in test [2] and in test [3] were 99.9% and 114%, respectively. In addition, the fluorescence slope in test [4] was -0.419 (inactive). The NADPH fluorescence slope in test [5] is -4.1e-05 (inactive). In addition, in test [6], the slope was 0.00348 (inactive).
